The source of these data is PubChem BioAssay AID504332 (National Center for Advancing Translational Sciences (NCATS), 2011).

Among all 350,000 compounds or so, about 31,000 (8.9%) were called active. Another 15% or so got no clear call; they are omitted. This is one part of a sample in which actives are shown more often than they occur. A number with no mark means an inactive call. The call rests on the fitted dose curve; in most records, active means well fitted inhibition curve with a large enough effect; inconclusive means small, poorly fitted or top-dose-only effect; inactive means no such curve, though single readings can be large or run the other way.
On the % scale 0 is the no-effect control and ±100 the full control effect; potency means the concentration at half of the fitted maximal effect.

The target in the assay is Histone-lysine N-methyltransferase EHMT2 (Homo sapiens) (UniProt Q96KQ7). The experiment in a line: qHTS Assay for Inhibitors of Histone Lysine Methyltransferase G9a. Further: nearly all actives have a fitted effect of over 75% in size. The following applies: G9a H3K9 monomethylation, AlphaScreen, 2 h; series mostly up to 59 µM; activity, negative = inhibition: at the top concentration. A digest of the protocol: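 Step 1: enzyme (final 20 nM) with compound, 15 min RT. Step 2: substrate peptide 500 nM and SAM 20 uM, 2 h RT. Step 3: anti-H3K9me1 antibody and AlphaScreen beads, 10 min, then plate read.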
Histone-lysine N-methyltransferase EHMT2 (Homo sapiens), sequence (Q96KQ7 913-1193 limits assumed): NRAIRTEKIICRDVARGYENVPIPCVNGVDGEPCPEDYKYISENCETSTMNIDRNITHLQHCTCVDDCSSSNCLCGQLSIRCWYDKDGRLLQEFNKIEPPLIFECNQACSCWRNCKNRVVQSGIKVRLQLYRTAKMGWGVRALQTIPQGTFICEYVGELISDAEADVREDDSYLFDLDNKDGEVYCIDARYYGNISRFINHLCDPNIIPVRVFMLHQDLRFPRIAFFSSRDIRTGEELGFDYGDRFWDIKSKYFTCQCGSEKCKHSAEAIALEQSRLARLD
Background: In qHTS, concentration-response curves come from the screen itself.
For the compound `CCOC(=O)c1c(NC(=O)CSc2cn(CCNC(=O)c3cccc(C(F)(F)F)c3)c3ccccc23)sc2c1CCC2`, the “activity, negative = inhibition” value is -9.5%.

`Cc1ccc(C(=O)N2CCN(C(=O)N3CCOCC3)CC2)cc1`: the “activity, negative = inhibition” value was -4.57%.

Turning to `O=S(=O)(c1ccc(SCc2ccccc2)nc1)N1CCCCCC1`, the “activity, negative = inhibition” value is -5.2% [at 12.7 µM].

For `COc1cc([N+](=O)[O-])ccc1NC(=S)N1CCN(c2ccccn2)CC1`, the Potency is 44.7 µM (active).

Take `Cc1ccc(Cl)cc1N1CCN(C(=O)c2cn(C)c3ccc(S(=O)(=O)N(C)C4CCCCC4)cc3c2=O)CC1`: the “activity, negative = inhibition” value was 14%.

As to `NS(=O)(=O)c1ccc(CCNC(=O)COC(=O)COc2cccc(C(F)(F)F)c2)cc1`, the “activity, negative = inhibition” value was -4.95% [at 12.7 µM].

As for `O=C1c2ccccc2C(=O)N1CCC(c1ccccc1)c1ccco1` (stereo unspecified), the “activity, negative = inhibition” value was 15.6%.

For `CN(C)CCCn1c(SCc2ccc(Cl)cc2)nnc1-c1ccncc1`, the “activity, negative = inhibition” value was 14% [at 0.501 µM].

On to `CN(Cc1cccs1)C(=O)CN1C(=O)c2ccccc2S1(=O)=O`, for which the “activity, negative = inhibition” value is -6.03% [at 2.33 µM].

Regarding `Cc1cccc(N2CCN(C(=O)/C=C/c3ccco3)CC2)c1C`, the Potency is 11.2 µM (active).

As to `CCOC(=O)C1=C(c2ccccc2)Nc2ncnn2C1c1ccc(Cl)cc1` (stereo unspecified), the “activity, negative = inhibition” value is -29.8%.

For the compound `CCCN1C(=O)C(O)(CC(=O)c2ccc(CC)cc2)c2cc(Br)ccc21` (stereo unspecified), the “activity, negative = inhibition” value is 8.12%.

For `COc1ccc(NC(=S)N2CCCC(CO)C2)c(OC)c1` (stereo unspecified), the “activity, negative = inhibition” value was -13.8% [at 102 µM].

For the compound `CCN(CC)S(=O)(=O)c1ccc(N2CCOCC2)c(NC(=O)c2ccc(=O)n(C)n2)c1`, the “activity, negative = inhibition” value was -4.25% [at 12.7 µM].

With `CC1Cc2ccccc2N1CC(=O)Nc1ccc(S(N)(=O)=O)cc1` (stereo unspecified), the “activity, negative = inhibition” value was -108%.

As to `Cc1ccc2nc(SC(C)C(=O)NCc3ccco3)[nH]c2c1` (stereo unspecified), the Potency is 39.8 µM (active).

In the case of `Cc1cccc(NS(=O)(=O)c2cccc(C(=O)NNC(=O)c3ccccc3O)c2)c1`, the activity, negative = inhibition is 56.9% [at 12.7 µM].

Regarding `C=C1CCC(N(O)c2cc(C)on2)C(=C)CCC2C1CC2(C)C` (stereo unspecified), the activity, negative = inhibition is -0.801% [at 0.501 µM].

In the case of `Cc1csc(SCC(=O)N(c2ccccc2)C(C)C)n1`, the “activity, negative = inhibition” value was -6.13% [at 102 µM].

As for `CS(=O)(=O)N1CCc2cc(C(=O)Nc3ccccc3Br)ccc21`, the “activity, negative = inhibition” value was -11.2% [at 102 µM].

`O=C(O)CC/C(=C\c1cc2c(cc1Br)OCO2)c1nc2ccccc2s1`: the Potency is 35.5 µM (active).

In the case of `Cc1cc(O)c(C(=O)/C=C/c2c(F)c(F)c(F)c(F)c2F)c(=O)o1`, the activity, negative = inhibition is -25.4% [at 2.33 µM].

Take `COc1ccc(C(=O)NC2CC2)cc1OC1CCN(Cc2ccc(SC)cc2)CC1`: the “activity, negative = inhibition” value was -9.68%.

For `Cc1c(Cl)cccc1NC(=O)Cn1cc(C(=O)c2cccs2)c2ccccc21`, the “activity, negative = inhibition” value was 5.79%.

For the compound `CCOC(=O)c1cccc(NS(=O)(=O)c2cn(C)c(C)n2)c1`, the “activity, negative = inhibition” value is 8.15%.

As to `O=C(N/N=C/c1ccccc1O)C1CCCC1`, the “activity, negative = inhibition” value was 36.3% [at 102 µM].

As to `COc1cccc(N2CC(NC(=O)/C=C\c3ccccc3)CC2=O)c1` (stereo unspecified), the “activity, negative = inhibition” value was 2.58%.

With `O=C(NC(=S)Nc1ccc(S(=O)(=O)N2CCOCC2)cc1)c1ccccc1[N+](=O)[O-]`, the Potency is 39.8 µM (active).

Turning to `CCOc1ccc(-c2cc3nc(C4CCN(C(=O)OC(C)(C)C)CC4)c(C(=O)Nc4cccc(CC)c4)cn3n2)cc1`, the “activity, negative = inhibition” value was -6.19%.

In the case of `O=C(O)c1cccc(S(=O)(=O)N2CC=C(c3ccccc3)CC2)c1`, the “activity, negative = inhibition” value is 23% [at 12.7 µM].

For the compound `CCC(=O)N1c2ccccc2CC1C(=O)N1CCN(c2ccccc2F)CC1` (stereo unspecified), the “activity, negative = inhibition” value is 0.329% [at 12.7 µM].

As for `Cc1cc(C)n2nc(C(=O)OCC(=O)N(C)CC(=O)Nc3ccc(F)cc3)nc2n1`, the activity, negative = inhibition was -2.62% [at 12.7 µM].

Turning to `CCOc1ccc(-n2nc3ccc(NC(=O)c4ccc(OC)c(Cl)c4)cc3n2)cc1`, the “activity, negative = inhibition” value is -2.24%.

As for `O=C(CCc1ccccc1)Nc1nn[nH]n1`, the “activity, negative = inhibition” value is -24.3%.

In the case of `COC(=O)c1ccccc1NC(=O)c1cnn(-c2ccc(F)cc2)c1-n1cccc1`, the “activity, negative = inhibition” value was -2.86%.

Consider `Cc1ccc(S(=O)(=O)NCCN2CCOCC2)cc1C`, for which the activity, negative = inhibition is -19.4% [at 12.7 µM].

As to `COc1ccccc1NC(=O)C1=C(C)NC(=O)NC1c1ccc(C)s1` (stereo unspecified), the “activity, negative = inhibition” value was -35.5% [at 102 µM].

In the case of `CCN(CC(=O)Nc1c(F)cccc1F)C(=O)c1cnc(C)cn1`, the “activity, negative = inhibition” value was 9.59% [at 2.33 µM].

For `NC(=O)C[C@@H]1NC(=O)CNC(=O)c2cc([N+](=O)[O-])cc(I)c2NCCC(C(N)=O)NC1=O` (stereo partly specified), the Potency is 11.2 µM (active).

Consider `C#CCOCCOCCOCCNc1nc(N2CCN(C(=O)[C@H](C(C)C)n3cc(CCO)nn3)CC2)nc(N2CCN(C(=O)[C@H]([C@@H](C)CC)n3cc(CCCN=C(N)N)nn3)CC2)n1`, for which the Potency is 39.8 µM (active).

For `C[C@@H](NC(=O)c1nc[nH]c1C(=O)N1CCN(C(=O)OC(C)(C)C)CC1)c1ccccc1`, the “activity, negative = inhibition” value is 4.62% [at 2.33 µM].

For the compound `CCOC(=O)C1=C(COC(=O)[C@H](C)NS(=O)(=O)c2ccccc2F)NC(=O)NC1C` (stereo partly specified), the “activity, negative = inhibition” value was 20.6% [at 2.33 µM].

As to `COc1ccc(C)cc1NC(=O)CNCc1cccs1`, the “activity, negative = inhibition” value was 4.36% [at 102 µM].

Turning to `CC(C)(C)C(=O)CSc1ccc(S(=O)(=O)N2CCCC2)cn1`, the “activity, negative = inhibition” value is -13.9% [at 2.33 µM].

As for `CCOC(=O)C1CCCN(S(=O)(=O)c2ccc3c(c2)C(C)(C)C(=O)N3C)C1` (stereo unspecified), the “activity, negative = inhibition” value is -2.18% [at 102 µM].

Take `Cc1ccc(NC(=O)CN2c3ccccc3S(=O)(=O)c3ccccc32)cc1F`: the “activity, negative = inhibition” value is -5.79%.

Consider `COc1ccc(S(=O)(=O)NCC(c2ccc(N(C)C)cc2)N2CCc3ccccc32)cc1OC` (stereo unspecified), for which the Potency was 14.1 µM (active).

In the case of `Cc1ccc2c(c1)c1c(c(=O)n(-c3ccccc3)c(=O)n1CC(=O)c1ccc(Cl)cc1)n2C`, the “activity, negative = inhibition” value was -28.8%.

As to `COC(=O)c1cc(NC(=O)CCS(=O)(=O)c2cc(Br)cc3c2N(C(=O)C2CC2)CC3)cc(C(=O)OC)c1`, the “activity, negative = inhibition” value is 0.579%.

On to `Cc1ccn2cc(-c3nonc3C)cc2c1`, for which the Potency was 10 µM (active).

`O=C(COc1ccccc1)N1CCc2ccccc2C1`: the activity, negative = inhibition is -42.6% [at 102 µM].

With `COc1ccc(-c2nc(CS(=O)(=O)CC(=O)NCc3cccc(Br)c3)c(C)o2)cc1`, the Potency is 44.7 µM (active).

In the case of `O=C(c1ccc(F)cc1)N1CCCC(C(=O)N2CCCCC2)C1` (stereo unspecified), the “activity, negative = inhibition” value is 67.9% [at 102 µM].

`CC(C)c1nnc(NC(=O)C2CC(=O)N(CCc3ccc(F)cc3)C2)s1` (stereo unspecified): the activity, negative = inhibition is -20.7% [at 102 µM].

Take `O=C1CC(c2ccccc2)CC(O)=C1C=NCCN1CCOCC1` (stereo unspecified): the Potency is 12.6 µM (active).

Take `CCCS(=O)(=O)Nc1cccc(-c2cn3ccsc3n2)c1`: the “activity, negative = inhibition” value was -45.7%.

As for `CCCCOc1ccc(Cl)cc1CSc1nncn1N`, the Potency is 7.08 µM (active).

Consider `CCOC(=O)c1sc(NC(=O)/C=C/c2ccc(C(C)C)cc2)c(C(=O)OCC)c1C`, for which the “activity, negative = inhibition” value is 3.39%.

On to `COc1ccc(NC(=O)CS(=O)(=O)c2ccccc2)cc1`, for which the “activity, negative = inhibition” value is 8.71% [at 102 µM].

Turning to `Cc1cccc(C(=O)Nc2ccc(Oc3cnccn3)cc2)c1`, the “activity, negative = inhibition” value was -1.31% [at 2.33 µM].

Regarding `Cc1ccc(Cl)cc1N(C)C(=O)Cn1nc(Cc2cccnc2)c2ccccc2c1=O`, the “activity, negative = inhibition” value was -0.885%.
